Source: ChEMBL document CHEMBL4513216, “Probing the Open Global Health Chemical Diversity Library for Multistage-Active Starting Points for Next-Generation Antimalarials” (ACS Infect Dis, 2020)
In all, about 69,000 compounds went through this assay and about 8,600 (12%) showed an effect of 50% or more. What follows is part of a selection rich in strong results, with near analogues and random picks from the rest.

What follows are compounds tested on Plasmodium berghei (assay: Screen against P. berghei liver stage (PbLuc), transformed with Luciferase, at 10uM). Conditions: tested at 10 uM.
Format: functional, HepG2

Structure (SMILES)	INHIBITION [%]
c1cc(CN2CCC3(CC2)CC(N2CCCC2)CO3)co1 (centres undefined)	-4.82
Cc1cc(C(F)(F)F)c2c(=O)n(Cc3ccon3)n(C)c2n1	14.3
CCCOC(=O)N1CCn2nc(-c3nc4ccccc4n3C)cc2C1	61.1
Cc1cc(CC(C)Nc2nc(C3CCCC3)nc3c2cnn3C)[nH]n1 (centres undefined)	45.1
Cc1cc(C(=O)NCCC2CN(C)CCO2)c2cccc(C)c2n1 (centres undefined)	45.9
O=c1c(NCCO)c(N2CCN(c3ccccc3)CC2)c1=O	29.8
Cc1nc(C2CCCN2C(=O)Cc2ccc(F)cc2)nc(O)c1C (centres undefined)	-10.5
CCC(C(=O)N(C)Cc1cc(-c2ccccc2)n[nH]1)n1cccn1 (centres undefined)	5.11
CC(c1ccco1)N(C(=O)NCc1ccon1)C1CC1 (centres undefined)	72.6
Cc1ccccc1C(C(=O)NCc1nc(-c2ncccn2)no1)N(C)C (centres undefined)	-24.9
O=C(c1cocn1)N1C[C@@H]2COC[C@]2(COc2cccnc2)C1	43.9
COCCCNC(=O)C(C)n1cc(Br)cn1 (centres undefined)	-33.2
Cn1nc2c(cc1=O)CN(CCOc1ccccc1C#N)CC2	74.8
CCc1nc2n(n1)CC(NCc1nc(C)c(C)o1)CC2 (centres undefined)	46.6
O=C(N1CCOCC1)[C@@]12CCO[C@@H]1CCN(CC1CCCCC1)C2	24.5
Cc1cc(CN2CCc3c(CNc4ncccn4)cncc3C2)oc1C	67.2
CCn1cc(NC(=O)NCCN2CCCCCC2=O)cn1	7.24
Cc1cccc(C(=O)N2C[C@@H]3CCN(C(C)C)C[C@@H]3C2)c1	-38.1
O=C(c1ccco1)N1CCCC2(CN(Cc3ccsc3)CCO2)C1 (centres undefined)	76.5
Cc1cc(C(N)=O)nc(C2(C)CCCN2Cc2cnn(C)c2)n1 (centres undefined)	18.3
Cc1ccc(NC2CCN(C(=O)Cc3c(C)nn(C)c3C)CC2)nn1	-3.547
CN(CCc1ccncc1)C1CCCN(Cc2noc(C3CC3)n2)C1 (centres undefined)	14.8
CN1CCN(C(=O)c2ccc(=O)n(C)c2)Cc2ccccc21	40.3
COc1ccc(C(C)NCc2ccc(OC)c(OC)c2OC)cc1F (centres undefined)	67.1
N#CCCCOc1cccnc1NC(=O)CCC1CCCC1	-12.1

Structure (SMILES)	INHIBITION [%]
Cc1cc(C)c(CNC(=O)N(C)Cc2ccc3c(c2)OCO3)c(=O)[nH]1	51.1
Cc1c(C2CCCN(C(=O)c3ccn(C)n3)C2)n2c(nc1=O)CCC2 (centres undefined)	-9.32
O=C(CC1CCCCC1)N1CCOCC1CO (centres undefined)	-40
CC(C)(C)CC(=O)NCC1CCCS1 (centres undefined)	43.4
CN(C)CCn1c(=O)oc2ccc(NC(=O)CC(C)(C)C)cc21	-3.95
O=C([C@H]1C[C@H]2OCC[C@H]2N(CC2CCOCC2)C1)N1CCCCO1	50.9
O=C(NCC1CCN(c2ncccn2)CC1)c1cnccn1	71.8
CCN1CC(C(=O)N2CCN(c3cnn(C)c(=O)c3)CC2)CCC1=O (centres undefined)	-22
O=C(c1cnccn1)N1CCN(Cc2csc(-c3ccccc3)n2)CC1	59.4
CCC1c2ccccc2CCN1CCNS(C)(=O)=O (centres undefined)	18
COc1ccc(CN(CC2CCCO2)c2nc3c(s2)c(C)nn3C)cc1 (centres undefined)	87.1
Cc1cnc(C(=O)N2CCC(C(=O)c3cc(F)ccc3F)CC2)cn1	-121
CCN(CC)C(=O)[C@@H]1C[C@@H](NC(=O)c2ccoc2)CN1C	6.88
CCn1c(CN2CCN(CCO)CC2)nc2c(F)cccc21	24.95
CC(=O)N1CC(=O)N(c2ccsc2)CC12CCN(Cc1ccoc1)C2 (centres undefined)	-3.58
Cn1ccnc1CN1CCN2C[C@H](Oc3cncnc3)C[C@H]2C1	-10.3
c1ccc(CN2CCC3(CC2)CN(c2ccccn2)CCO3)nc1	-6.97
NCc1ccc(Oc2cccc(Cl)c2Cl)nc1	28.7
CCn1nnc2c1C(COC)CN(Cc1ccco1)C2 (centres undefined)	-30.1
COc1ccc(CCC(=O)Nc2ccncc2C)cc1	12.8
O=c1[nH]nc(C2CC2)n1-c1cccc(Cl)c1	-21.7
CC(Cc1cncs1)Nc1ncnc2cccc(F)c12 (centres undefined)	66.9
Cc1nc(COC[C@@H]2CCC[C@@]23CN(C)CCO3)cs1	48.6
N#Cc1cccc(CN2C(=O)c3ccccc3CS2(=O)=O)c1	-0.85
COc1ncccc1CNC(=O)Nc1cc(C)nn1C	29.7

Structure (SMILES)	INHIBITION [%]
NC(=O)COc1cccc(Cn2cccn2)c1	-24.9
COC(C)(C)C(=O)N1CCC(c2cc(CN(C)C)n(C)n2)CC1	-42.1
c1cnc2c(c1)cc(C1CCOCC1)n2CCN1CCOCC1	32.4
CN(C)C[C@H]1OC[C@@H]2CCN(C(=O)c3cccn3C)C[C@@H]21	4.2
CSCc1ccc(CNCCN2CCOCC2)o1	15.6
CCN(CC)S(=O)(=O)c1ccc(CNC(=O)N2CCC(C#N)CC2)cc1	45.7
CCS(=O)(=O)N1CCN(C(=O)NC(C)C)CC2(CNC(=O)C2)C1 (centres undefined)	3.25
Cc1cc(C)c2c(c1)C(NCc1c(C)nn(C)c1N(C)C)CCO2 (centres undefined)	16.515
Cc1ccccc1OCCC(=O)N(C)Cc1c(C)noc1C	25.5
Cc1cc(C(=O)N2CCN(c3nc4c(F)cccc4s3)CC2)no1	-18.5
O=C(c1cnccn1)N1CCC2(CC1)CCN(Cc1ccccn1)C2=O	53.2
c1cncc(N2CCC3(CCCN(c4ccncc4)C3)CC2)c1	-29
CCn1cc(C(=O)N2C[C@H]3CC(Oc4ccccc4)C[C@H]3C2)cn1 (some centres undefined)	-17.715
Cn1ccc2cc(CC3COCCN(C(=O)c4ccccn4)C3)ccc21 (centres undefined)	20.055
Cc1nc(N2CCCC2)ncc1-c1cc(O)nc(N2CCCCC2)n1	36.6
CN(C)S(=O)(=O)N1CC[C@]2(C[C@@H](OCC3CC3)CO2)C1	57.1
Cc1nc(CN2Cc3nccn3CC(CN3CCOCC3)C2)cs1 (centres undefined)	-40.1
CC(=O)N1CCC(c2nnc3ccc(C(=O)NC(C)C)cn23)C1 (centres undefined)	42.6
O=c1[nH]c2c(c(=O)n1C1CCCCC1)CCC2NCCc1ccccc1 (centres undefined)	37.9
CC1CCN(C(=O)[C@@H]2C[C@H]3OCC[C@H]3N(Cc3ccoc3)C2)CC1	59
O=c1c2ccccc2cnn1Cc1cncn1C1CC1	0.33
Cc1ccc(CN2CCn3c(C(=O)N(C)C)cnc3C2)s1	42.1
CS(=O)(=O)NC[C@]12COC[C@H]1CN(C(=O)CC1CCCC1)C2	14
CC(C)Oc1cccc(F)c1C(C(=O)O)N(C)Cc1ccon1 (centres undefined)	71.2
